The results in this text go back to PubChem BioAssay AID1345083 (National Center for Advancing Translational Sciences (NCATS), 2018).

Among all 94,000 compounds or so, about 6,200 (6.6%) were called active. About 31% were inconclusive and are not listed. What follows is part of a selection rich in actives, with near analogues and random picks from the rest. Values without a mark were called inactive. Calls follow the shape of the dose curve; as a rule, active = well fitted inhibition curve with a large enough effect; inconclusive = small, poorly fitted or top-dose-only effect; inactive = flat fitted curve, though single readings scatter.
% is scaled to controls: 0 for no effect and ±100 for the full control effect; potency is read from the fitted curve at half-maximal effect.

This test can be described thus: Cytotoxic Profiling in HEK 293 Cell Line of Diverse Libraries Using Quantitative High-Throughput Screening. Also: nearly all actives have a fitted effect of over 60% in size. As to conditions: HEK 293 viability, ATP luminescence (CellTiter-Glo), 48-72 h; series mostly up to 115 µM; activity change, negative = cytotoxicity: at the top concentration. The gist of the method:
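Read-out: CellTiter-Glo ATP luminescence. Cells: HEK 293, 250 cells/well. Exposure: 48 or 72 hr, 37 degree Celsius.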
For orientation: ATP-based viability assays read luminescence as a measure of living cells.
`CCn1nc(C)cc1C(=O)N1C[C@H]2OC(=O)N(CCCN3CCOCC3)[C@H]2C1`: the “activity change, negative = cytotoxicity” value is -26.4%. On the same count and under the same terms, with `COCCN1CCC2(CCC1=O)CCN(C(=O)c1sc(C)nc1C)CC2` the figure was 0.502%. Take `Cc1ccc(-c2noc([C@@H]3Cc4nc[nH]c4CN3Cc3cccc(C#N)c3)n2)cc1`: the Potency is 89.1 µM (active). For the compound `O=C(c1ccc2c(c1)N(C(=O)c1ccccc1)CC2)N1CCN(c2ccc(Cl)cc2)CC1`, the Potency was 31.6 µM (active). For the compound `CCCCN1C(=O)C(CC(=O)N2CCCCC2)Sc2ncccc21` (stereo not drawn), the “activity change, negative = cytotoxicity” value is -19.9%. Consider `COC[C@@H]1CN(Cc2c(C)n[nH]c2C)C[C@H]1c1nc(C)no1`, for which the “activity change, negative = cytotoxicity” value is -2.2%. As for `O=C1NCCCCCN(Cc2cccnc2)[C@@H]2CN(C(=O)C3CCCCC3)CC[C@@H]12`, the “activity change, negative = cytotoxicity” value was -21.9%. Take `CCc1ccc(CNC(=O)C2c3ccccc3CC(=O)N2C(C)C)cc1` (stereo not drawn): the “activity change, negative = cytotoxicity” value was -27.9%. Turning to `CC1(c2cccnc2)N(Cc2ccccc2)C(=O)OC12CCN(C(=O)c1cccc(Cl)c1)CC2` (stereo not drawn), the “activity change, negative = cytotoxicity” value is -18%. On the same count and under the same terms, the figure for `COc1ccc(OC)c(NC(=O)C2CCN(c3cc(C(F)(F)F)ncn3)CC2)c1` is -13.9%; for `C[C@H]1[C@@H]2[C@@H](O)C([C@H](C)C(=O)NCCN3CCOCC3)CC[C@@]2(C)CC[C@@H]1NC(=O)c1ccccc1` (stereo partly drawn) it is -4.94%. As to `O=C(Nc1ccc(F)cc1)c1ccc2nc(-c3cccnc3)oc2c1`, the “activity change, negative = cytotoxicity” value was -10.8% [at 172 µM]. The same measure, in the same setting: the figure for `CNC(=O)[C@@H]1CN(C(=O)c2cnc(C)cn2)C[C@H]1COC` is -3.77%. As for `Cc1ccc(S(=O)(=O)N[C@@H]2CCOC[C@H]2OCC(=O)O)cc1`, the “activity change, negative = cytotoxicity” value is 0.393%. Take `Cn1ncc2c(C(=O)Nc3cccc(C(F)(F)F)c3)cc(-c3cccc(C(F)(F)F)c3)nc21`: the “activity change, negative = cytotoxicity” value was -31.4%. Same read-out and setting: the figure for `O=C(NC1CCCN(c2ccc3nnc(C4CC4)n3n2)C1)c1ccc(Cl)nc1` (stereo not drawn) is -24.6%.

As for `c1ccc(-n2cnnc2CC2CCN(Cc3ccc(-c4ccn[nH]4)o3)CC2)cc1`, the outcome was inactive. Take `CCc1nc2c(=O)n(CC(=O)NCc3cc(C)ccc3C)nc(C)c2s1`: the “activity change, negative = cytotoxicity” value was -19.2%. On to `CC1(c2ccccc2)N(Cc2ccccc2F)C(=O)OC12CCN(Cc1c[nH]c3ccccc13)CC2` (stereo not drawn), for which the Potency is 20 µM (active). Same read-out and setting: the figure for `Cc1cccc(-c2cccc(NC(=O)C3CCCN(C(=O)CC(F)(F)F)C3)c2)c1` (stereo not drawn) is 31.6 µM (active). Turning to `O=C1Nc2ccc(-c3ccccc3)cc2C(=O)N2C[C@H](O)C[C@@H]12`, the “activity change, negative = cytotoxicity” value is -41.1% [at 172 µM]. Take `CCOC(=O)C1=CN(CC(=O)Nc2ccccc2F)S(=O)(=O)N=C1C`: the “activity change, negative = cytotoxicity” value is 9.12%. As for `COc1ccc(NC(=O)[C@@H]2C[C@@H](O)CN2C2CCN(C(=O)c3cccc(OC)c3)CC2)cc1`, the result was inactive. In the case of `O=C(NCCn1cccc1-c1nc(-c2ccc3c(c2)OCO3)no1)c1cccc(F)c1`, the “activity change, negative = cytotoxicity” value was -25.2%. Same read-out and setting: the figure for `CCCC(=O)N(C)CC1CCOCC1` is 9.81%; for `O=C(c1cc(F)ccc1F)N1CCCC2(C1)NC(=O)N(Cc1ccccc1)C2=O` (stereo not drawn) it is -8.4%; for `COc1cccc([S+](=O)([O-])N2CCCC3(CC(c4cccc(C(F)(F)F)c4)=NO3)C2)c1` (stereo not drawn) it is -20.1%. Same read-out and setting: with `C=CCNC(=O)N1CC[C@@H](CC(=O)O)[C@@H](CC2=NCCc3ccc(C)cc32)C1` the figure was -19.9% [at 172 µM]; with `CCc1cc(=O)n(CC(=O)Nc2cc(OC)cc(OC)c2)c(N2CCOCC2)n1`, 2.24%. Regarding `COC(=O)C1=CN(CC(=O)Nc2cccc(OC)c2)S(=O)(=O)N=C1C`, the “activity change, negative = cytotoxicity” value is -21.2%.

In the case of `O=C(C1CCN(Cc2ccccc2-c2ccccc2F)CC1)N1CCC(c2ccccc2)CC1`, the Potency is 25.1 µM (active). On to `c1cc2c(cc1-c1n[nH]c(C3CCOCC3)n1)OCO2`, for which the “activity change, negative = cytotoxicity” value was 4.32%. `O=C(c1ccc(Cl)cc1)N1CCCC(n2cc(-c3nc(-c4ccccc4)no3)nn2)C1` (stereo not drawn): the Potency was 35.5 µM (active). For the compound `CCn1cc(CN2CCOc3ccc(C(=O)NCc4ccccc4F)cc3C2)cn1`, the “activity change, negative = cytotoxicity” value was -22%. On the same count and under the same terms, with `O=C(Cn1cccc1-c1nc(-c2ccc(F)cc2)no1)Nc1cc(F)cc(F)c1` the figure was -13.6%.

In the case of `CC1=C[C@@H](CC#N)[C@H](C(C)C)C[C@H]1CC(=O)N1CCN(C)CC1`, the “activity change, negative = cytotoxicity” value is -28.2% [at 172 µM]. Take `O=C(NC1CCCN(c2cc(-c3ccc(Cl)cc3)[nH]n2)C1)c1ccccc1F` (stereo not drawn): the Potency was 44.7 µM (active). For the compound `O=C(C1CCOCC1)N1CCOC[C@H](Oc2ccccc2)C1`, the “activity change, negative = cytotoxicity” value was -1.74% [at 172 µM]. `CC(C)C1=NOC2(CCN(C(=O)c3ccccc3F)C2)C1` (stereo not drawn): the “outcome” value was “inactive [at 172 µM]”. `O=S(=O)(c1ccccc1)N1CCC(CCOc2ccccc2)C1` (stereo not drawn): the Potency was 79.4 µM (active). With `OCc1ccc(-c2cc(-c3cccnc3)c3cncn3c2)cc1`, the outcome was inactive.

Consider `CN(Cc1cccn1C)Cc1ccnn1C`, for which the Potency is 100 µM (active).

Turning to `O=C(C1CCCCC1)N1CC2(Cc3ccccc3NC2=O)C1`, the “activity change, negative = cytotoxicity” value was -17.9%.

As for `CN1[C@@H](CCC(=O)NCc2ccccc2)CNC(=O)[C@@H]2[C@H]1CCN2Cc1csnn1`, the “activity change, negative = cytotoxicity” value is 0.839% [at 172 µM].

Take `COc1ccc(-c2cccc(C(=O)NCc3cccc(Cl)c3)c2)nn1`: the Potency is 79.4 µM (active). Regarding `Cc1cn2nc(C(=O)NCc3cccs3)cc2c(N2CCCC2)n1`, the “activity change, negative = cytotoxicity” value is 4.06%. Take `COc1ccc(F)cc1-c1ccc(CN2CCCCC2C(=O)NCc2ccccn2)cc1` (stereo not drawn): the Potency is 25.1 µM (active).

For `O=C([C@@H]1C[C@H](Oc2cccnc2)CN1C(=O)Cc1cccc(F)c1)N1CCCC1`, the “activity change, negative = cytotoxicity” value was 1.61%. As for `O=C(Nc1cccnc1)O[C@H]1COCCN(c2nc3ccccc3s2)C1`, the “activity change, negative = cytotoxicity” value is -19% [at 172 µM]. Still for that read-out and setting: with `COc1cccc(S(=O)(=O)N2CCC(n3cnnc3C3CC3)CC2)c1` the figure was -22.4%. Regarding `CCOc1ccc(-c2cc3c(=O)n(CCNC(=O)c4ccc(OC)cc4C)ccn3n2)cc1`, the “activity change, negative = cytotoxicity” value is -42.3%. On the same count and under the same terms, the figure for `COc1cccc(CN2CC(O)CN(S(C)(=O)=O)CC2=O)c1OC` (stereo not drawn) is -15.1%; for `Cc1nonc1OCCNC1CCC2(CCNCC2)CC1` it is -20.4%; for `CC(=O)N1CCC(C(=O)NCC2CCN(c3cc(-c4ccc(C)cc4)[nH]n3)CC2)CC1` it is -16.8%. Consider `Cc1ccc(-c2cn3cc(C(=O)NCc4cccnc4)nc3s2)cc1`, for which the Potency was 44.7 µM (active).

As to `O=c1c2ccccc2cnn1CCNC1CCC2(CCNCC2)CC1`, the “activity change, negative = cytotoxicity” value was -8.73%. Turning to `CC(=O)Nc1cccc(-c2nnc3n2CCCC3)c1`, the “activity change, negative = cytotoxicity” value was 24.3%. As for `COCCC1(CO)CCCN(C(=O)Cn2cc(C)c(=O)[nH]c2=O)C1` (stereo not drawn), the “activity change, negative = cytotoxicity” value was 3.68%.
